# Bim-Mcl-1 – inhibitors of Bim-Mcl-1 interaction, human; Q07820; Bead-based flow cytometry, Bim peptide-Mcl-1 binding; inhibition, % at 10 µM; hit rate 0.1% among 190,000; AID 1009; in the data active means inhibition above about 40%;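 further: 0% = no compound tracer wells and 100% = peptide blocker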
# Target sequence (Q07820 whole entry, looked up): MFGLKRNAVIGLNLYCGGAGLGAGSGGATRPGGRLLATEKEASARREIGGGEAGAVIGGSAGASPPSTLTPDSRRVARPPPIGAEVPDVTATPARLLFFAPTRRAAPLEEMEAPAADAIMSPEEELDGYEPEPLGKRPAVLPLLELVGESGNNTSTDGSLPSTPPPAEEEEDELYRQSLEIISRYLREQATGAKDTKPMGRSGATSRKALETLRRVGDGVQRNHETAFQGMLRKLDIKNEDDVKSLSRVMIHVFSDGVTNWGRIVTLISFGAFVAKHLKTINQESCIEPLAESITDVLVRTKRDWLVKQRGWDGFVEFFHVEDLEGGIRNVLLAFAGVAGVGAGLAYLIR
# GLD-1 RNA inh – GLD-1-TGE RNA interaction inhibition (C. elegans) | purified GLD-1 + fluorescein TGE RNA, fluorescence polarization | inhibition, % at 5.96 µM | hit rate 0.44% among 320,000 | AID 2280;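 active means percent inhibition above a per-plate cutoff, the plate mean of test compounds plus 3 SD, cut at about 30% in these data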;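 further: 0% = DMSO wells with GLD-1 and probe and 100% = wells lacking GLD-1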
# Mcl1-Noxa inh – disrupts binding of human Mcl-1 to Noxa peptide; Q07820; TR-FRET Mcl-1/Noxa peptide binding, 2 h; inhibition, % at 21.7 µM; hit rate 1.5% among 220,000; AID 1022;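 active means compounds that cut the protein-peptide binding signal by more than 50% relative to plate controls in a single-dose test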;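 further: His-tagged Mcl-1 with rhodamine Noxa BH3 peptide and terbium anti-His antibody; 0% = Mcl-1 plus Noxa peptide wells and 100% = peptide-only wells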
# MCL1-BIM inh – inhibitors of human MCL1 binding to BIM-BH3 peptide. inhibition, % at 10.9 µM. AID 2057. Q07820. GST-MCL1 / FITC-Bim-BH3 fluorescence polarization. hit rate 0.68% among 320,000;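 active means inhibition above the mean inhibition of all tested compounds plus 3 SD, set per campaign, cut at about 40% in these data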;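 further: 0% = DMSO wells and 100% = unlabeled Bim-BH3 peptide control; higher means more loss of mP so more displacement of Bim peptide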
# Mcl1 Bid PPI – disrupts binding of human Mcl-1 to Bid peptide; inhibition, % at 21.7 µM; Q07820; TR-FRET Mcl-1/Bid-Dy647 peptide binding, 1536-well; hit rate 0.97% among 220,000;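 active means compounds that cut the binding signal by more than half at the single screening dose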;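 further: His-tagged Mcl-1 with europium anti-His antibody binding Bid BH3 peptide; 0% = Mcl-1 plus peptide wells and 100% = peptide-only wells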
# Bcl-xL primary – Bcl-xL (human) inhibition. Q07817. GST-Bcl-xL / FITC-Bim BH3 peptide fluorescence polarization. inhibition, % at 10.9 µM. hit rate 0.7% among 320,000. AID 2129;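 active means inhibition above the mean of all tested compounds plus 3 SD, cutoff set per campaign, cut at about 30% in these data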;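 further: 0% = DMSO wells and 100% = unlabeled Bim-BH3 peptide competitor; inhibitors lower millipolarization by displacing the labeled peptide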
# Target sequence (Q07817 whole entry, looked up): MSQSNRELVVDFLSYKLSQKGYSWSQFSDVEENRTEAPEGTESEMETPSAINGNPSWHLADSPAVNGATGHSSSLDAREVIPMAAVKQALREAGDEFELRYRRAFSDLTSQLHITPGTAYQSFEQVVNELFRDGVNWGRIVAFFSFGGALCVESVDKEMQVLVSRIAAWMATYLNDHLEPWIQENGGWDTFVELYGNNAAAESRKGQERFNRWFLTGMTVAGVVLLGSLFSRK
# * hit, by the source's call; x = not tested or not shown; + = active, no number. Hits are enriched below; roughly 2.3% of the tested compounds scored in any of these assays.
SMILES,Bim-Mcl-1,GLD-1 RNA inh,Mcl1-Noxa inh,MCL1-BIM inh,Mcl1 Bid PPI,Bcl-xL primary
Cn1c(=O)c2[nH]c(-c3ccccc3)nc2n(C)c1=O,0,x,1,x,6,x
C=CCNC(=S)NNC(=O)c1ccc([N+](=O)[O-])cc1,0,-4,68*,16,-13,8
CCc1ccc2nc(NC(=O)c3ccc(N4C(=O)CCC4=O)cc3)sc2c1,x,7,-46,-7,-28,-1
CN1C(=O)/C(=C/c2coc3ccc(O)cc3c2=O)SC1=S,x,-15,54*,-12,-5,-12
COc1cc(CN2CCC(C(=O)NC3CCCC3)CC2)cc(Br)c1O,0,1,17,7,51*,-6
C/C=C/C=C/C(=O)N1CC[C@]23c4ccccc4N[C@H]4N(C)c5cccc6c5[C@]42CCN([C@H]6C2OC2(C)C)[C@H]13 (some centres undefined),x,4,64*,4,-109,3
CCOc1ccc(C(=O)NC(=S)Nc2ccc(N3CCC(C)CC3)cc2)cc1[N+](=O)[O-],-3,x,45,x,54*,x
CCN1CCN(Cc2c(O)ccc3c2O/C(=C\C=C\c2ccccc2)C3=O)CC1,-1,2,24,16,-26,25
COc1ccc(-c2nnn(CC(=O)N(CCCO)C(C(=O)NC3CCCC3)c3ccncc3)n2)cc1 (centres undefined),0,6,7,4,87*,5
CCC1(CC)NC(=O)N(CC(=O)Nc2sc3c(c2C(N)=O)CCC3)C1=O,0,-4,73*,17,-17,10
COc1ccc(N=CC2=C(Nc3ccc(OC)cc3)c3c(C)nn(-c4ccccn4)c3CC2)cc1,x,+,x,+,x,+
COc1ccc(OC)c(-n2c(N)c(C(=O)NCC3CCCO3)c3nc4ccccc4nc32)c1 (centres undefined),0,x,15,x,93*,x
O=C1C2CC=C(Cl)CC2C(=O)N1CCc1c[nH]c2ccccc12 (centres undefined),5,-3,19,0,-46,-1
Cc1cc2cc(C(c3nnnn3Cc3ccccc3)N3CCc4ccccc43)c(=O)[nH]c2cc1C (centres undefined),0,9,-31,34,-56,31*
Nc1cc2nc[nH]c2cc1N,8,x,74*,x,-9,x
O=C1NC(=S)S/C1=C\C=C\c1ccc([N+](=O)[O-])o1,x,x,103*,x,21,x
COc1cccc(/C=N/NC(=O)C(=O)N2CCCCCC2)c1O,x,1,x,8,x,9
NC1CCN(c2c(F)cc3c(=O)c(C(=O)O)cn(C4CC4)c3c2Cl)C1 (centres undefined),x,4,-37,-12,63*,-1
Cc1ccc2[nH]c(=O)c(C(c3nnnn3Cc3ccccc3)N3CCc4ccccc43)cc2c1 (centres undefined),0,9,3,9,-38,14
O=C(N/N=C/c1cccc(O)c1)c1ccc(NC(=O)c2cccc([N+](=O)[O-])c2)cc1,0,1,60*,-7,-3,-7
CCOc1ccc(NC(=O)N(CCN2CCOCC2)Cc2ccc3c(c2)CCCN3CC)cc1,-2,-1,78*,12,-86,11
CCn1c(-c2ccccc2)csc1=Nc1ccc(O)cc1,1,2,64*,9,-35,7
O=C(CC1C(=O)NCCN1C1CCCC1)NCc1cccc(OC(F)(F)F)c1 (centres undefined),x,2,x,-2,x,6
CC1=C/C(=C(/c2cc(C)c(O)c(Br)c2)c2ccccc2S(=O)(=O)O)C=C(Br)C1=O,x,19,x,43*,x,41*
COc1ccc(C(=O)C2C(c3ccc(-c4ccccc4[N+](=O)[O-])o3)NC(=O)NC2(O)C(F)(F)F)cc1 (centres undefined),-4,10,57*,6,10,3
SMILES,Bim-Mcl-1,GLD-1 RNA inh,Mcl1-Noxa inh,MCL1-BIM inh,Mcl1 Bid PPI,Bcl-xL primary
Cc1[nH]n2c(=O)c3c(nc2c1-c1ccc(F)cc1)CCCC3,4,3,4,1,81*,10
O=C(NC1=NCCS1)c1cc(-c2cccs2)nc2ccccc12,x,5,8,-9,-93,-3
CCOc1ccc(N(CC(=O)Nc2ccc(OC)cc2)C2=NC3CS(=O)(=O)CC3S2)cc1 (centres undefined),x,1,x,9,x,0
CCOc1ccc(Nc2nc(N(C)c3ccccc3)nc(N)c2[N+](=O)[O-])cc1,x,-8,x,3,x,7
COc1ccc(/C=N/Nc2nc(-c3cccnc3)nc3ccccc23)c(OC)c1,x,-110,35,-4,54*,3
Cc1cc(C(F)(F)F)c(C#N)c(SCC(=O)Nc2nc3ccccc3s2)n1,x,7,-50,6,-37,37*
CCOc1ccc(-n2c(Cc3cc(=O)[nH]c(=O)[nH]3)nnc2SCC(=O)OC)cc1,2,7,-13,4,-20,6
Cc1cc(CNC(=O)CC2C(=O)NCCN2Cc2ccccc2C(F)(F)F)on1 (centres undefined),-2,10,-4,12,-24,21
COc1cc(OC)c(OC)cc1/C=N/N(C)c1ccccc1,0,2,-4,0,-42,2
Cc1ccc(NC2=C(NC(=O)c3ccccc3)C(=O)c3ccccc3C2=O)cc1Cl,2,1,86*,36,3,23
NC(=O)CSc1ccc(S(=O)(=O)N2CCOCC2)cn1,x,20,x,43*,x,38*
CCC(=O)Nc1ccc(C(=O)OCC(=O)c2cccs2)cc1,x,11,x,-1,x,6
O=C(O)CC1c2ccccc2CCN1S(=O)(=O)c1ccc(F)cc1 (centres undefined),x,2,x,3,x,5
COc1ccc(CN2CC[C@H]3C=CC[C@@H](C(=O)Nc4ccc(Cl)c(C(F)(F)F)c4)[C@H]3C2=O)cc1OC,x,5,x,2,x,6
Cc1ccc2cc3c(N)c(C(=O)Nc4c(C)[nH]c(=O)[nH]c4=O)sc3nc2c1,-2,-5,66*,3,-32,13
COc1ccc2cc(C3(C)NC(=O)N(CC(=O)NCCC4=CCCCC4)C3=O)ccc2c1 (centres undefined),4,2,10,-2,-5,-2
CC(OC(=O)CCCN=C1NS(=O)(=O)c2ccccc21)C(=O)c1ccccc1 (centres undefined),x,-4,x,-8,x,-3
COc1ccc(OC)c(S(=O)(=O)Nc2ccc3[nH]c(=O)[nH]c3c2)c1,x,-3,x,-14,x,0
Nc1ccc(Br)c2c1C(=O)c1ccccc1C2=O,1,16,36,40*,-5,46*
CCOC(=O)c1c(C)nc(C)c(C(=O)OCC)c1-c1ccccc1,11,5,-1,6,-18,2
CC(C)c1ccc(OCc2ccc(C(=O)O)o2)cc1,x,4,69*,-4,-3,2
CCOC(=O)N1CCN(C(=O)c2ccc3c(=O)n(Cc4ccc(OC)cc4)c(=S)[nH]c3c2)CC1,9,18,18,34,-35,23
CCCSc1cc(NCCOC(=O)CCC)c([N+](=O)[O-])c2nonc12,0,7,8,4,-10,7
CC(C)(C)c1ccc(/C=N/NC(=S)Nc2cccnc2)cc1,-1,1,-23,-3,-91,6

# Screens (PubChem)
